# In the supplement of paper PMC6555819:
# Experiments:
# Assay in all cases: PBM binding z-score (relative to random genomic background probes); higher = stronger binding; sequences stand for … in GC…GCGATTGACAGCGTAGAATGAAGG
# [1] = system: FXR:RXRa (NR concentration 270 nM, RXRa partner concentration 90 nM)
# In short: (§1)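 The probes on custom Agilent 4×180K protein-binding microarrays were double-stranded, with 34-nt variable regions bearing direct-repeat seeds, single-nucleotide variants, half-site ablations and random human genomic background sequences. Incubation lasted 1 h with ligand-free nuclear receptor dimers in PBS pH 7.4, 2% milk, 0.02% Triton X-100, 1 mM DTT, 0.2 mg/mL BSA and 0.4 mg/ml salmon testes DNA. Antibodies against each partner (one per run) detected bound dimers, and fluorescence scans were regression-normalized. Binding z-scores take the random background probes as reference.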
# [2] = system: LXRa:RXRa (NR concentration 270 nM, RXRa partner concentration 90 nM)
# In short: as §1
# [3] = system: LXRa homodimer (NR concentration 270 nM)
# In short: as §1
# [4] = system: LXRb:RXRa (NR concentration 270 nM, RXRa partner concentration 90 nM)
# In short: as §1
# [5] = system: LXRb homodimer (NR concentration 270 nM)
# In short: as §1
# [6] = system: PPARa:RXRa (NR concentration 270 nM, RXRa partner concentration 90 nM)
# In short: as §1
# [7] = system: PPARg:RXRa (NR concentration 180 nM, RXRa partner concentration 90 nM)
# In short: as §1
# [8] = system: PPARg:RXRa 270nM:90nM, anti-RXR (NR concentration 270 nM, RXRa partner concentration 90 nM)
# In short: as §1
# [9] = system: PPARg:RXRa 30nM:10nM, anti-RXR (NR concentration 30 nM, RXRa partner concentration 10 nM)
# In short: as §1
# [10] = system: PPARg:RXRa 90nM:30nM, anti-RXR (NR concentration 90 nM, RXRa partner concentration 30 nM)
# In short: as §1
# [11] = system: PPARg:RXRa DBDmut IVT, anti-RXR (DBD mutation: RXRa K156A/R161A, NR concentration 270 nM, RXRa partner concentration 90 nM)
# In short: as §1
# [12] = system: PPARg:RXRa IVT, anti-PPARg (NR concentration 270 nM, RXRa partner concentration 90 nM)
# In short: as §1
# [13] = system: PPARg DBDmut:RXRa IVT, anti-PPARg (DBD mutation: PPARg1 K132A/R137A, NR concentration 270 nM, RXRa partner concentration 90 nM)
# In short: as §1
# [14] = system: PPARg DBDmut IVT, anti-PPARg (DBD mutation: PPARg1 K132A/R137A, NR concentration 270 nM)
# In short: as §1
# [15] = system: PPARg homodimer (NR concentration 180 nM)
# In short: as §1
# [16] = system: PXR:RXRa (NR concentration 270 nM, RXRa partner concentration 90 nM)
# In short: as §1
# [17] = system: PXR homodimer (NR concentration 270 nM)
# In short: as §1
# [18] = system: RARa:RXR (NR concentration 270 nM, RXRa partner concentration 90 nM)
# In short: as §1
# [19] = system: RARa homodimer (NR concentration 270 nM)
# In short: as §1
# [20] = system: RARb:RXRa (NR concentration 270 nM, RXRa partner concentration 90 nM)
# In short: as §1
Sequence,PBM binding z-score [1],PBM binding z-score [2],PBM binding z-score [3],PBM binding z-score [4],PBM binding z-score [5],PBM binding z-score [6],PBM binding z-score [7],PBM binding z-score [8],PBM binding z-score [9],PBM binding z-score [10],PBM binding z-score [11],PBM binding z-score [12],PBM binding z-score [13],PBM binding z-score [14],PBM binding z-score [15],PBM binding z-score [16],PBM binding z-score [17],PBM binding z-score [18],PBM binding z-score [19],PBM binding z-score [20]
CGAACTAGGTCATTGACAGGACACTGAATAGTAA,4.3,3,0.64,2.25,0.377,4.54,7.31,6.14,3.7,5.66,8.02,7.96,2,1.46,2.02,1.66,0.493,2.18,0.218,3.69
TCTTGTAGATCAACTGGAGGTTAAGAAAGATCGA,0.425,1.71,1.03,1.22,-0.276,1.53,-0.287,1.31,2.76,1.89,1.68,0.919,0.402,0.432,-0.255,0.704,-0.291,1.13,-0.0829,0.631
TCTTGTAGATCAATAGAGGATAAGAAAGTGCGCT,0.574,0.33,-0.0873,-0.13,-0.142,0.415,0.389,1.46,2.75,2.25,1.63,0.366,0.6,1.05,0.615,0.475,0.185,0.654,0.232,0.029
CCTACTGGGACAAAAAGGTCATTGATGCCGATAA,3.77,4.52,4.09,4.16,0.878,4.96,3.4,4.19,2.01,3.72,4,4.26,0.444,-0.273,3.86,4.85,4.14,5.36,1.97,3.94
GCTGCTAGGTCTACTGATGGTCAGCTAAAGCTCG,-0.686,-0.0634,-0.277,-0.896,-0.887,-0.691,-0.539,-0.623,-0.649,-0.834,0.214,-0.311,-1.02,-1.38,-1.15,-0.901,-1.2,-0.701,-0.754,-0.132
CCTACTGGGCCATTCAGAGGTCATTAATCATATG,2.24,3.76,5.48,3.81,0.468,3.74,1.99,2.79,0.44,2.02,4.22,4.37,0.0729,0.0343,2.11,4.17,2.46,3.83,0.0599,2.88
ATATGTAGGTTACATCCGGGACATTCAGGCTATG,0.396,2.2,0.343,1.11,0.574,3.44,5.41,4.47,1.95,3.37,7.57,7.46,4.54,2.06,1.33,0.599,0.5,0.964,0.969,1.08
CGAACTAGGTCCTCCAGGACAGTGAATACATTGA,-0.16,-0.319,-0.274,-0.492,-0.593,0.0563,0.755,0.537,-0.117,0.278,3.46,2.42,0.246,-0.00333,-0.188,-0.555,-0.316,-0.262,-0.913,-0.0568
CCGTACGGGTCACTGACAGGTTATAGCATTTGGA,5.54,4.34,0.355,3.7,-0.392,5.35,3.75,4.06,0.781,2.52,1.03,2.52,-0.133,-0.747,1.58,3.74,-0.0858,4.79,0.0778,4
CGAACTAGGTCATTGACAGGATAGTGAATAGTAA,4.3,2.82,0.355,2.01,-0.145,4.83,7.71,6.36,3.54,5.85,7.87,8.1,4.08,2.22,1.94,1.25,0.363,1.88,0.385,3.59
CCTAGCAGGCCAATCAGGGTCACTCAAGGCTTGA,2.6,3.39,-0.0064,3.03,-0.752,3.63,0.949,1.33,-0.454,0.361,1.3,1.7,-0.834,-1.49,0.893,4.07,-0.258,3.42,-0.49,2.36
AGTCAAAGTTCATCTACGTAACGTAAGATATGCT,6.79,6.21,5.33,3.97,1.6,4.77,6.55,6.3,3.58,5.65,0.41,2.74,1.46,1.88,2.94,4.96,4.87,3.51,1.69,4.85
CAAACTAGGTCAAGAAAGGTCAAAGTCGAATGAC,7.13,7.84,7.14,6.98,2.48,6.35,8.96,7.74,5.91,7.85,8.14,8.39,1.43,1.46,4.85,6.73,3.25,7.01,3.23,5.44
ATTCAAAGTTCACTAGGTAACGTAAGATTCAGCT,4.73,5.45,4.42,3.08,1.71,4.44,5.64,5.28,2.03,4.25,2.64,4.4,1.68,2.19,2.66,3.71,3.03,2.9,2.06,4.61
AGAACGAGGGCACGCTGAGTTGATAGAAGAGTAG,0.553,0.362,-0.441,0.106,-0.925,2.09,2.05,1.54,0.398,1.11,3.93,3.46,0.756,0.00527,0.193,1.28,-0.0963,0.661,-0.807,2.31
CGTAAAAGTTCAACTAAGGTAACGTAAAGCACGC,6.53,5.88,4.08,3.97,1.96,4.78,2.86,3.53,1.02,2.58,0.183,1.6,1.17,1.06,2.7,4.97,2.61,3.8,1.67,5.13
GCGATTGGGGCATCAGCAGGTTACCATAACTTAA,0.0293,-0.187,-0.243,1.24,-0.0268,0.814,0.255,-0.0261,-0.258,-0.582,1.79,0.996,-0.746,-0.408,0.245,0.113,-0.0157,0.281,-0.368,0.823
GCATATAGGTGATACAAGGTGAAAGTCCGATTGT,1.98,0.421,-0.185,0.234,-0.213,2.26,1.73,2.17,0.808,1.33,5.22,4.28,0.633,0.787,0.568,0.71,-0.00117,1.11,0.474,0.893
ACTTACGGGTCAACGAGGTTATAGTACGCGTATA,6.84,5.12,1.1,4.53,0.951,5.76,5.66,5.72,2.24,4.29,3.12,4.22,1.99,1.76,2.88,5.39,4.31,5.61,1.04,4.13
AGAACGAGCGCAATGAGTTGATAGCACGGGTGGC,-0.384,-0.917,-0.672,-1.03,-0.728,-0.619,0.568,-0.754,-0.641,-0.779,-0.343,-0.563,0.051,-0.552,0.0308,-0.486,-0.247,-0.449,-0.49,-0.312
CCAGACAGGCGAAAGGTAACTCAGTCTGGTACGC,-0.414,-0.478,-0.885,-0.448,-1.33,0.667,1.57,2.87,0.676,2.22,-0.357,-0.108,-0.986,-1.21,-0.19,-0.328,-0.718,-0.0922,-0.38,-0.0959
GCACATAGGTAATACAAGGTGAAAGTCCGATTGT,0.681,2.96,0.0603,0.767,-0.39,1.47,0.894,0.539,0.253,0.343,0.57,1.1,0.738,0.527,0.516,0.612,-0.214,1.59,0.568,0.552
TCTAGTTGGTCAAAGGTCACACCCTCGAAATGCG,5.49,5.27,4.32,5.41,1.92,6.69,11.6,10.1,10.3,12.2,3.68,6.43,1.66,0.719,6.91,6.04,2.22,7.62,4.33,5.02
ACAACGAGGGCACGCTGAGTTGATAGCAGAGTAG,0.762,0.503,-0.519,0.00813,-0.476,1.58,1.65,1.19,0.248,0.944,3.61,3.13,0.767,0.323,0.345,1.22,0.145,0.573,-0.791,2.63
TCGAGGAGGTTAGTCGGGGCATTCAGCCAACATA,0.421,0.675,-0.136,1.21,-0.337,1.43,-0.118,0.893,1.23,0.779,1.28,0.923,-0.713,-1.04,0.777,1.05,0.348,0.897,-0.313,1.01
ACTAGCAGGCCAAGGGCCACTCAAGATTAGTCCG,-0.56,-0.559,-0.856,-1,-1.27,0.699,2.13,3.13,1.28,2.51,0.244,0.822,-0.352,-1.82,-0.633,-0.879,-0.75,-0.678,-0.685,0.884
ACTCGGAGGACAAAGGTCAGAGTTACGCCAGTGA,4.06,4.17,1.93,3.55,0.422,5.03,7.06,6.77,5.57,7.32,0.7,3.34,0.234,-0.025,4.3,4.14,0.365,5.54,1.61,4.38
CCGAGTAGGTTATGGGGCGTTCAGGCAACGGTGA,0.244,0.548,-0.0765,0.47,-0.285,1.67,2.44,3.87,1.97,3.39,2.68,2.65,-0.225,-0.53,0.696,-0.0536,-0.251,0.233,-0.0281,0.904
